In PubChem BioAssay (NCATS):
Inconclusive results are not listed. Calls of active or inactive are those of the source. The call rests on the fitted dose curve; in most records, active means well fitted curve in the direction sought with a large enough effect; inconclusive means small, poorly fitted or top-dose-only effect, or another doubt; inactive means no such curve, though single readings can be large; an effect the other way counts as inactive or inconclusive.

Tests used:
[1] = MCF7 Cancer Cell Toxicity qHTS against the NCATS CANVASS Library (AID 1347369); conditions: MCF7 viability, ATP luminescence (CellTiter-Glo), 72 h; series mostly up to 46 µM
Source text: (§1) Natural products and their derivatives continue to be wellsprings of nascent therapeutic potential. However, many laboratories have limited resources for biological evaluation, leaving their previously isolated or synthesized compounds largely or completely untested. To address this issue, the Canvass library of natural products was assembled (https://tripod.nih.gov/canvass), in collaboration with academic and industry researchers, for quantitative high-throughput screening (qHTS) across a diverse set of cell-based and biochemical assays. The pure (>85% purity by liquid chromatography/mass spectrometry [LC/MS]) Canvass library of 346 natural products were submitted by 45 academic laboratories and companies around the world. […] The library was formatted into 1536-well plates and evaluated in 50 qHTS (in an 11-pnt concentration series) bioassays with broad scope of disease-relevant mechanisms. The resulting data set from 50 different assays was then systematically analyzed to identify overall trends and specific natural products with interesting biological activities. […] This assay uses ATP (luminescence) content to measure the cytotoxiciy of compounds on MCF7 human breast cancer cell line. […]
Cancer Cell Toxicity qHTS protocol: MCF7 cell line 1. […] Luminescence signal was acquired via the ViewLux plate reader (PerkinElmer) using a clear emission filter, 2 sec exposure, and 1x binning settings.

[2] = qHTS for ATAD5 Antagonist screened against the NCATS CANVASS Library (AID 1347370); conditions: HEK293T-ATAD5-luc, 5-FUrd stimulated, luminescence, 16 h; series mostly up to 46.1 µM;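 further: HEK293T cells carrying an ATAD5 luciferase reporter co-treated with 10 µM 5-fluorouridine; nearly all actives have a fitted effect of over 65% in size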
Source text: as §1, with “assays.” for “assays. The pure (>85% purity by liquid chromatography/mass spectrometry [LC/MS]) Canvass library of 346 natural products were submitted by 45 academic laboratories and companies around the world.”, “Luminescence intensity is proportional” for “This assay uses ATP (luminescence) content”, “ATAD5 expression.” for “measure the cytotoxiciy of compounds on MCF7 human breast cancer cell line.”
ATAD5 Agonist assay protocol: 1. […] A first readout of fluorescence signal was acquired via the ViewLux (PerkinElmer) plate reader using filter sets for AFC (380-400nmEx/505Em) and 1 second exposure setting. […] 8.#A second readout of luminescence signal was acquired via the ViewLux plate reader using a clear emission filter, 10 second exposure setting.

[3] = J3T Cancer Cell Toxicity qHTS against the NCATS CANVASS Library (AID 1347371); conditions: J3T dog glioma viability, ATP luminescence, 72 h; at 46.1 µM (top of the series)
Procedure, shortened: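 Cells plated at 500 per well, compounds pin-transferred, plates incubated 72 hr at 37C, then CellTiterGlo added and luminescence read to measure ATP content.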

[4] = biological target: Nuclear receptor subfamily 1 group I member 3 (Homo sapiens) (UniProt Q14994); assay: qHTS for Constitutive Androstane Receptor (CAR) Antagonist screened against the NCATS CANVASS Library (AID 1347372); conditions: HepG2-hCAR-CYP2B6 luciferase, CITCO-stimulated antagonist mode; series mostly up to 46.1 µM;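 further: cells stimulated with 50 nM CITCO agonist so inhibition reflects antagonism; luciferase from CYP2B6 promoter reporter driven by hCAR in HepG2 cells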
Source text: (§2) Natural products and their derivatives continue to be wellsprings of nascent therapeutic potential. However, many laboratories have limited resources for biological evaluation, leaving their previously isolated or synthesized compounds largely or completely untested. To address this issue, the Canvass library of natural products was assembled (https://tripod.nih.gov/canvass), in collaboration with academic and industry researchers, for quantitative high-throughput screening (qHTS) across a diverse set of cell-based and biochemical assays. […] The library was formatted into 1536-well plates and evaluated in 50 qHTS (in an 11-pnt concentration series) bioassays with broad scope of disease-relevant mechanisms. The resulting data set from 50 different assays was then systematically analyzed to identify overall trends and specific natural products with interesting biological activities. […]
Material: A double-stable (hCAR and CYP2B6-2.2kb) transfected cell line, derived from human hepatoma (HepG2) cells, was utilized for the duration of the quantitative high-throughput screens. […] A first readout of fluorescence signal was acquired via the ViewLux (PerkinElmer) plate reader using a FITC dichroic mirror, excitation 405/10 nm filter, and emission 540/25 nm filter; and using 65 light energy, 1 second exposure, and 2x binning settings. […]

[5] = biological target: Nuclear receptor subfamily 1 group I member 3 (Homo sapiens) (UniProt Q14994); assay: qHTS for Constitutive Androstane Receptor (CAR) Agonist screened against the NCATS CANVASS Library (AID 1347373); conditions: HepG2-hCAR-CYP2B6 luciferase reporter, ONE-Glo luminescence; series mostly up to 46.1 µM;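 further: every well also contained 1.5 µM PK11195 alongside the test compound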
Procedure, shortened: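 HepG2-hCAR-CYP2B6 cells, 2500/well, attached 4hr; cpd + PK11195 1.5uM final; 24hr 37C 5% CO2. CellTiter-Fluor viability read, then ONE-Glo luminescence for CAR activation.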

[6] = qHTS for Hypoxia signaling pathway (HIF-1) antagonists against the NCATS CANVASS Library (AID 1347374); conditions: HRE-bla ME-180 cells, HIF-1 beta-lactamase reporter, CoCl2; series mostly up to 38.3 µM;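 further: HRE-bla ME-180 cells stimulated with cobalt chloride to stabilize HIF-1alpha; nearly all actives have a fitted effect of over 60% in size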
Procedure, shortened: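 HRE-bla ME-180 cells in medium with 0.5% dialyzed FBS received compounds (11-point series) plus CoCl2 (60 uM addition stock) for 17 hrs at 37C. Beta-lactamase activity read with CCF4 (405 nm ex, 460/530 nm em); CellTiter-Glo viability measured in same wells.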

[7] = qHTS for Hypoxia signaling pathway (HIF-1) agonists against the NCATS CANVASS Library (AID 1347375); conditions: HRE-bla ME-180 cells, HIF-1 beta-lactamase reporter, 17 h; series mostly up to 38.3 µM
Procedure, shortened: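 ME-180 HRE-bla reporter cells; 2,000/well, 0.5% dialyzed FBS; cpd added after 5 h, 17 h 37C/5% CO2; CCF4-AM 2 h RT; FRET 460/530 nm; CellTiter-Glo viability same wells, 30 min.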

[8] = 10-beta competent E. coli microbial cell viability qHTS against the NCATS CANVASS Library (AID 1347376); conditions: E. coli 10-beta viability, BacTiter-Glo ATP luminescence, overnight; series mostly up to 46.1 µM
Procedure, shortened: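 E. coli 10-beta, 0.2 OD; cpds 11-pt; o/n 37C, 5% CO2; BacTiter-Glo 20 min RT; luminescence (ATP) = viable cells. Daunomycin ctrl.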

[9] = qHTS for H2AX Agonists against the NCATS CANVASS Library (AID 1347378); conditions: CHO-K1 H2AX phosphorylation, HTRF TR-FRET, 3 h; series mostly up to 76.9 µM;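 further: phospho-H2AX S139 level in CHO-K1 lysates by TR-FRET emission ratio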
Procedure, shortened: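 Signal is the 665/620 nm emission ratio from europium cryptate and d2 antibody pair, rising with S139-phosphorylated H2AX. CHO-K1 cells saw test agents for 3 hr at 37C; detection ran 24 hr at room temperature.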

[10] = qHTS for Inflammasome Signaling Inhibitors: IL-1-beta AlphaLISA screen against the NCATS CANVASS Library (AID 1347379); conditions: THP-1 LPS/ATP, IL-1B AlphaLISA secretion, 16 h; at 57.5 µM (top of the series);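 further: human THP-1 cells primed with LPS then triggered with ATP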
Source text: as §2
IL-1-beta qHTS protocol: Three microliters containing 3000 THP-1 cells were dispensed into the wells of solid, white, tissue culture treated Greiner 1,536-well plates. […] The AlphaLISA signal was read by a PerkinElmer EnVision plate reader with an ultrasensitive luminescence detector and 1536 Plate HTS AlphaScreen aperture (excitation of 680nm and emission of 615nm).

Measured: outcome

Chain of Nuclear receptor subfamily 1 group I member 3 (Homo sapiens) (Q14994 whole entry, looked up): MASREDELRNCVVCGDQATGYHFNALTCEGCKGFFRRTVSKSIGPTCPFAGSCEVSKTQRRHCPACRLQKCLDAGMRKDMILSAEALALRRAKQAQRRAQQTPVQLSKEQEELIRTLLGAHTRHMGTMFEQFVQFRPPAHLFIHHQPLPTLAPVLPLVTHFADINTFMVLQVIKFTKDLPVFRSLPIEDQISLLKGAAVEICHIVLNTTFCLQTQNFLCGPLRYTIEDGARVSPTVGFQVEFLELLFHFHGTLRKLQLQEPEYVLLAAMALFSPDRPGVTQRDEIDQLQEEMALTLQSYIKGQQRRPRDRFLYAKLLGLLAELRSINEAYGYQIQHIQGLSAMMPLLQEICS

NCC(O)c1ccc(O)cc1 (stereo not given)
inactive: [1] | [2] | [3] | [4] | [5] | [6] | [7] | [8] | [9] | [10]
